# From PMC8384837, “Expanding the binding specificity for RNA recognition by a PUF domain”
# Assays:
# Test in all cases: yeast three-hybrid, YBZ-1, SC-Leu-His + 0.5 mM 3-AT, 4 days
# Conditions in all cases: tags: N-Gal4 AD-HA kept; label: inside an RPR1-promoter hybrid RNA with tandem MS2 sites; ssRNA
# PUM1 PUF domain R3-GPK = PUM1 PUF domain R3-GPK (Homo sapiens, UniProt Q14671 828-1176, C935G;R936P;Q939K)
# Outline: (§1)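 Matching RNA elements and Pumilio-1 PUF domain libraries, randomized at the three base-contacting residues of every repeat, were co-expressed from a centromeric plasmid in strain YBZ-1 (LexA–MS2 coat fusion, HIS3 reporter). The repeat regions were PCR-amplified and Illumina-sequenced from cells grown four days on SC-Leu (input) or SC-Leu-His + 0.5 mM 3-AT (selection). The interaction score is the log change in variant frequency from input to selection. It is computed in log2, with a pseudocount of 1 for absent variants.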
# PUM1 PUF domain R1-GHR = PUM1 PUF domain R1-GHR (Homo sapiens, UniProt Q14671 828-1176, S863G;R864H;Q867R)
# Outline: as §1
# PUM1 PUF domain R6-SWD = molecular target: T1, PUM1 PUF domain R6-SWD (Homo sapiens, UniProt Q14671 828-1176, N1043S;Y1044W;Q1047D)
# T1 sequence: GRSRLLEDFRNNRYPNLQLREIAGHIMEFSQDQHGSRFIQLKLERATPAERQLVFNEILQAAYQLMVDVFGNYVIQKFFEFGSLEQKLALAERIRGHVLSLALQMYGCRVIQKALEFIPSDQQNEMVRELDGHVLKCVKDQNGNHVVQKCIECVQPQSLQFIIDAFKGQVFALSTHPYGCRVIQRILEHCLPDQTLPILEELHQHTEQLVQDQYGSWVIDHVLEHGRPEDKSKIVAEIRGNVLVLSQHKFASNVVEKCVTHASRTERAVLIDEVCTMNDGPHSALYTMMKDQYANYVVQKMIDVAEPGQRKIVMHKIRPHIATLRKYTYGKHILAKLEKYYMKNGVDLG
# Outline: as §1
# PUM1 PUF domain R5-FRT = PUM1 PUF domain R5-FRT (Homo sapiens, UniProt Q14671 828-1176, C1007F;Q1011T)
# Outline: as §1
# PUM1 PUF domain R5-RAM = PUM1 PUF domain R5-RAM (Homo sapiens, UniProt Q14671 828-1176, C1007R;R1008A;Q1011M)
# Outline: as §1
# PUM1 PUF domain R7-KTE = PUM1 PUF domain R7-KTE (Homo sapiens, UniProt Q14671 828-1176, S1079K;N1080T)
# Outline: as §1
# PUM1 PUF domain R7-EYN = PUM1 PUF domain R7-EYN (Homo sapiens, UniProt Q14671 828-1176, S1079E;N1080Y;E1083N)
# Outline: as §1
# PUM1 PUF domain R7-RGN = PUM1 PUF domain R7-RGN (Homo sapiens, UniProt Q14671 828-1176, S1079R;N1080G;E1083N)
# Outline: as §1
# PUM1 PUF domain R8-MHP = PUM1 PUF domain R8-MHP (Homo sapiens, UniProt Q14671 828-1176, N1122M;Y1123H;Q1126P)
# Outline: as §1
# PUM1 PUF domain R8-HFD = PUM1 PUF domain R8-HFD (Homo sapiens, UniProt Q14671 828-1176, N1122H;Y1123F;Q1126D)
# Outline: as §1
sequence,measurement,setting,value
GGCUAGAACUAGUGGAUCCCCCGGCGCCCGGCGGCUCGAGCCCGGGUAAGUGUAAUUAGUCUGCAUGCCGCCGGGCGCCAUGCCUGCAGGUCGACUCUAGAAAACAUG,binding signal,PUM1 PUF domain R3-GPK,3.25 log2 enrichment (interaction score)
GGCUAGAACUAGUGGAUCCCCCGGCGCCCGGCGGCUCGAGCCCGGGUAAGUGUAAAUUGUCUGCAUGCCGCCGGGCGCCAUGCCUGCAGGUCGACUCUAGAAAACAUG,binding signal,PUM1 PUF domain R1-GHR,1.34 log2 enrichment (interaction score)
GGCUAGAACUAGUGGAUCCCCCGGCGCCCGGCGGCUCGAGCCCGGGUAAGUGGAAAUAGUCUGCAUGCCGCCGGGCGCCAUGCCUGCAGGUCGACUCUAGAAAACAUG,binding signal,PUM1 PUF domain R6-SWD,5.64 log2 enrichment (interaction score)
GGCUAGAACUAGUGGAUCCCCCGGCGCCCGGCGGCUCGAGCCCGGGUAAGUGUCAAUAGUCUGCAUGCCGCCGGGCGCCAUGCCUGCAGGUCGACUCUAGAAAACAUG,binding signal,PUM1 PUF domain R5-FRT,2.21 log2 enrichment (interaction score)
same,binding signal,PUM1 PUF domain R5-RAM,2.69 log2 enrichment (interaction score)
GGCUAGAACUAGUGGAUCCCCCGGCGCCCGGCGGCUCGAGCCCGGGUAAGUCUAAAUAGUCUGCAUGCCGCCGGGCGCCAUGCCUGCAGGUCGACUCUAGAAAACAUG,binding signal,PUM1 PUF domain R7-KTE,2.46 log2 enrichment (interaction score)
same,binding signal,PUM1 PUF domain R7-EYN,3.13 log2 enrichment (interaction score)
same,binding signal,PUM1 PUF domain R7-RGN,3.02 log2 enrichment (interaction score)
GGCUAGAACUAGUGGAUCCCCCGGCGCCCGGCGGCUCGAGCCCGGGUAAGCGUAAAUAGUCUGCAUGCCGCCGGGCGCCAUGCCUGCAGGUCGACUCUAGAAAACAUG,binding signal,PUM1 PUF domain R8-MHP,2.6 log2 enrichment (interaction score)
same,binding signal,PUM1 PUF domain R8-HFD,2.46 log2 enrichment (interaction score)
GGCUAGAACUAGUGGAUCCCCCGGCGCCCGGCGGCUCGAGCCCGGGUAAGUGUAAAUCGUCUGCAUGCCGCCGGGCGCCAUGCCUGCAGGUCGACUCUAGAAAACAUG,binding signal,PUM1 PUF domain R1-GHR,2.23 log2 enrichment (interaction score)
GGCUAGAACUAGUGGAUCCCCCGGCGCCCGGCGGCUCGAGCCCGGGUAAGUGUUAAUAGUCUGCAUGCCGCCGGGCGCCAUGCCUGCAGGUCGACUCUAGAAAACAUG,binding signal,PUM1 PUF domain R5-FRT,1.56 log2 enrichment (interaction score)
